Only some compounds are listed: those with a hit (about 21% of all), similar ones and a draw of the others.
CHX counter – counter-screen for Shiga toxin inhibitors: cycloheximide protein synthesis inhibition; max response, %; 300,000 compounds, 12% hits; cell reporter, cycloheximide protein synthesis inhibition counterscreen; in the data active = max response mostly above about 13%, no sharp cut-off; inactive = mostly below about 14%; also: read at 38.3 µM for the half of the compounds with a filed dose; 0% is about no effect
Shiga inhibitor – blocks Shiga toxin action in Vero cells | Vero cells, Shiga toxin protein synthesis inhibition reporter | inhibition, % at 38.7 µM | 290,000 compounds, 9.2% hits | AID 2315; in the data active = inhibition mostly above about 28%, no sharp cut-off; inactive = mostly below about 43%; also: 0% is about no effect
Pf growth 96h – P. falciparum growth inhibition at 96 hours; AID 504834; Potency, µM (series often up to 28.7 µM), for the others: at the top dose activity change, negative = inhibition, actives largely listed as inhibitors; 320,000 compounds, 6.9% hits; P. falciparum luciferase reporter growth, 96 h; also: potency is read from the fitted curve at half-maximal effect; % is scaled to controls: 0 for no effect and ±100 for the full control effect
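P. falciparum expressing integrated firefly luciferase grown in erythrocytes (2% hematocrit, 0.05% parasitemia final) with compounds for 96 hours at 37 C, 5% CO2. Growth inhibition read as loss of luminescence after adding luciferase detection reagent.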
NS1 inh – inhibitors of influenza NS1 protein function; Potency, µM (series often up to 46.1 µM), without a hit: at the highest dose activity, positive = more growth; 270,000 compounds, 0.4% hits; calls by dose curve; also: potency is read from the fitted curve at half-maximal effect; actives are rising curves; nearly all actives have a fitted effect of over 50% in size
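S. cerevisiae expressing influenza A NS1, grown in glucose, washed, then diluted 1:100 into pH 6.0 -URA galactose medium with 23 nl compound. Growth recovery read as OD600; NS1-free strain serves as control.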
Pf growth 48h – inhibits P. falciparum growth in the first generation, 48 h | 310,000 compounds, 5.9% hits | P. falciparum luciferase growth in erythrocytes, 48 h | Potency, µM (highest dose often 28.7 µM), without a hit: at the top dose activity change, negative = inhibition, actives largely listed as inhibitors; also: potency is read from the fitted curve at half-maximal effect; % is scaled to controls: 0 for no effect and ±100 for the full control effect
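Compounds are pin-transferred into medium, infected erythrocytes (2% hematocrit, 0.1% parasitemia final) are added, and plates sit one parasite generation at 37 C in 5% CO2. Detection reagent is then added and luminescence measured.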
SARS PLpro yeast – inhibitors of SARS-CoV papain-like protease in yeast. S. cerevisiae expressing SARS-CoV PLpro, growth rescue. Potency, µM (titrated, usually from 32.9 µM), for the others: top-dose activity, positive = growth rescue, most hits filed as activators. 330,000 compounds, 0.19% hits; calls by dose curve; also: potency is read from the fitted curve at half-maximal effect; 0% is about no effect; nearly all actives have a fitted effect of over 55% in size
* = called active by the depositor; u = inconclusive; x = not tested or not shown; [ ] = remark or other dose. Unless noted, calls follow the shape of the dose curve; as a rule, active = well fitted inhibition curve with a large enough effect; inconclusive = small, poorly fitted or top-dose-only effect, or another doubt; inactive = no such curve, though single readings can be large or run the other way.

SMILES | CHX counter | Shiga inhibitor | Pf growth 96h | NS1 inh | Pf growth 48h | SARS PLpro yeast
Cc1ccc(CSC2=Nc3sccc3C3=NC(=O)CN23)cc1 | -3 | 24 | u | 21% | 12µM* | 6%
Cc1ccc(S(=O)(=O)c2c(N)n(/N=C/c3ccco3)c3nc4ccccc4nc23)cc1C | -9 | -12 | 3.3µM* | u | 2.1µM* | 2%
N/C(=N\OC(=O)c1cccc([N+](=O)[O-])c1)c1ccccn1 | 37* | 114* | u | x | 365% | 0%
O=C(Nc1n[nH]c(=S)s1)c1ccc2ccccc2c1 | 34* | 69* | 214% | 5% | 156% | 0%
COc1ccc(Cn2c(CCC(=O)NCCC(C)C)nc3ncccc3c2=O)cc1 | -10 | -1 | 47% | -3% | 10%[0.00184 µM] | 4%
O=C(CSC1=N/C(=C/c2ccc(Cl)c(Cl)c2)C(=O)N1c1ccccc1F)NC1CC1 | -3 | 18 | 29% | 1% | 12% | 0%
CN1C(=O)NC(c2ccc([N+](=O)[O-])cc2)C2=C1CC(C)(C)CC2=O (configuration not stated) | -7 | -12 | u | 4% | -11% | 3%
Cc1ccccc1C1=Nn2c(nnc2-c2ccco2)SC1 | -2 | -2 | 16% | -7% | 6% | -1%
CCc1nonc1NC(=O)c1oc2cc(C)c(C)cc2c1C | 25* | 37 | 9% | 4% | 75% | u
COC(C(=O)Nc1ccc(S(=O)(=O)Nc2cccc3ccccc23)cc1)c1ccccc1 (configuration not stated) | 0 | -4 | 72% | 6% | -4% | -5%
O=C(O)/C=C/C(=O)NC1CCC(CC2CCC(NC(=O)/C=C/C(=O)O)CC2)CC1 (configuration not stated) | 9 | 13 | 44% | 5% | 9% | 1%
Cc1cccc(N2C(=O)N3[C@H](c4ccc(F)cc4)[C@@H]4C(=O)N(C5CCCCC5)C(=O)[C@@H]4[C@]3(Cc3ccc(Cl)cc3)C2=O)c1 | -4 | -4 | u | u | u | 8%
COc1cc(CNc2ccc(N3CCOCC3)cc2)ccc1OCC(=O)NC(C)(C)C | -2 | 16 | -11% | 8% | -11% | -4%
C#CCOCCOCCOCCNc1nc(N2CCN(C(=O)CCCCCCCCCCNC(=O)[C@H]([C@@H](C)CC)n3cc(CCCCCN)nn3)CC2)nc(N2CCN(C(=O)CCCCCCCCCCNC(=O)[C@@H]([C@H](C)CC)n3cc(CCCCCN)nn3)CC2)n1 | x | x | u | x | 3.3µM* | 2%
COc1ccc(/C=C/C(=O)OC(C)CN2CCCCC2)cc1 (configuration not stated) | 0 | -16 | -18% | -4% | 72% | -4%
Cc1ccc(C(=O)Nc2ccc3c(c2)nc(CCNC(=O)c2ccco2)n3C)cc1 | 32* | 44* | 1% | 16% | 50% | 5%
NNC(=O)c1nc[nH]c1C(=O)Nc1ccccc1 | 14* | 22* | 10µM* | u | 25% | 5%
Cc1cccc(Sc2nc(-c3ccccc3)ncc2C(=O)O)c1 | -8 | -8 | 13% | x | 30% | 0%
COCCN1CN=C(Nc2nc3ccccc3s2)NC1 | 21* | 31* | 18% | -7% | 46% | -4%
Cc1cc(N2CCC(C(=O)NC3CC3)CC2)nc(-c2ccccc2)n1 | -5 | -3 | u | -1% | 3.7µM* | -7%
Cc1ccc(-n2nc(-c3ccc(OC(F)(F)F)cc3)cc2N)cc1C | 15* | 33 | -11% | 18% | -62% | -2%
CCC1Oc2ccc(C)cc2N(CC(=O)N(Cc2ccc(C)o2)C2CCCC2)C1=O (configuration not stated) | -3 | 13 | -39% | -1% | u | -38%
O=C(Nc1c(C(=O)N2CCOCC2)oc2ccccc12)c1ccccc1Cl | 7 | 16 | -1% | -22% | -7% | 0%
N/C(=N\OC(=O)c1ccc2ccccc2c1)c1ccccn1 | -1 | 6 | 60% | x | -19% | u
COc1ccc(-c2nnc(SCC(=O)c3[nH]c(C)c(C(C)=O)c3C)o2)cc1 | 8 | -5 | -1% | -8% | u | -3%
SMILES | CHX counter | Shiga inhibitor | Pf growth 96h | NS1 inh | Pf growth 48h | SARS PLpro yeast
CC(C)CCN1CCN(Cc2cnc(N3CCCC3)s2)CC1CCO (configuration not stated) | -1 | -4 | u | 7% | -6% | 0%
N#Cc1ccc(C(=O)NC2CCCCCCC2)cc1 | 22* | 83* | 118% | -14% | 101% | -10%
CCCNC(=O)c1ccc(-c2nc3ccccc3s2)s1 | 48* | 28 | -91% | -114% | x | -16%
O=C(CCC(=O)N1CCCC1)Nc1ccc(Cl)c(Cl)c1 | -2 | -5 | 47% | 7% | 42% | -1%
OCC[C@@H]1C[C@H](O)[C@@H](O)[C@]2(Cc3ccccc3CCO2)O1 | 1 | -5 | 82% | 1% | u | 4%
CCOc1ccccc1C1CC(=O)Nc2cc(C)c(C)cc21 (configuration not stated) | -4 | x | 12µM* | -3% | 16% | 4%
CCOC(=O)c1c(-c2ccc(C)o2)csc1NC(=O)CSc1ncn[nH]1 | -3 | -12 | 15µM* | 6% | x | -17%
COc1ccc(Nc2cc(C)nc(N3CCN(C(=O)c4ccc5c(c4)OCO5)CC3)n2)cc1 | x | x | u | x | u | 2%
CC(C)c1nc2sc(C(=O)O)c(N)c2c2c1CCCC2 | -3 | -2 | 13µM* | 0% | u | -1%
COc1ccc(C)cc1NS(=O)(=O)c1cccc2nonc12 | -2 | -18 | u | -5% | -11% | 7%
O=C(CNC(=S)N(CCCN1CCOCC1)Cc1cccs1)NCc1ccccc1Cl | 15 | -7 | 41% | -9% | u | 0%
O=[N+]([O-])c1cccc(C2CC(c3ccccc3)=NN2c2ccccc2)c1 (configuration not stated) | 20* | 55 | u | -19% | u | u
O=Cc1ccc(N2N=C(c3ccccc3)CC2c2ccccc2)cc1 (configuration not stated) | 9 | 12 | -1% | 15% | -18% | -2%
Cc1ccc2cc(C(c3nnnn3CC3CCCO3)N3CCc4ccccc4C3)c(=O)[nH]c2c1 (configuration not stated) | -4 | -5 | 151% | 7% | u | -7%
COc1cccc(CN2CCN(C(c3ccccc3)c3ccccc3)CC2)c1O | -3 | -7 | 0.41µM* | 2% | u | 5%
COc1ccc(C(=O)OCC#CCSc2nnc(-c3cccc4ccccc34)o2)cc1 | x | x | 2% | x | 17% | -5%
CCN(CC(=O)Nc1ccc(OC)cc1)C(=O)c1ccc2c(c1)NC(=O)CS2 | x | x | -3% | x | -3% | 0%
COc1cc(NC(=O)CSCC(=O)Nc2cccc(C(F)(F)F)c2)c(Cl)cc1Cl | -1 | 9 | 12µM* | -3% | u | -37%
CSc1nc2ccc(S(=O)(=O)N3CCOCC3)cc2s1 | -2 | 21 | u | -10% | -5% | -1%
CCCCSc1nc2sc3c(c2c(=O)n1-c1ccc(OC)cc1)CCN(C)C3 | 0 | -9 | u | 6% | 9.3µM* | 0%

Bioassay records from PubChem BioAssay.
